Holding throughout (assay): PBM; 200 nM protein, PBS
Holding throughout (conditions): dsDNA, one strand shown

The target in experiment [1] is T1, NKX2-4 (Homo sapiens, UniProt Q9H2Z4 175-261, P217L).
T1 sequence: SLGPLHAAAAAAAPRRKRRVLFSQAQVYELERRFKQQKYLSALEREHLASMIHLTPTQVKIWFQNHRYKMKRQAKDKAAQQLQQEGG

The target of experiment [2] is T2, NKX2-4 (Homo sapiens, UniProt Q9H2Z4 175-261, T231S).
T2 sequence: T1 sequence with L43P, T57S

In experiment [3] the target is T3, NKX2-4 (Homo sapiens, UniProt Q9H2Z4 175-261).
T3 sequence: T1 sequence with L43P

Experiment [4] concerns the target T4, NKX2-4 (Homo sapiens, UniProt Q9H2Z4 175-261, R246Q).
T4 sequence: T1 sequence with L43P, R72Q

Experiment [5] has as its target NKX3-2 (Homo sapiens, UniProt P78367 192-278, P234S).
The target of experiment [6] is NKX3-2 (Homo sapiens, UniProt P78367 192-278).
Sequence of NKX3-2 (Homo sapiens, UniProt P78367 192-278) (P78367 192-278): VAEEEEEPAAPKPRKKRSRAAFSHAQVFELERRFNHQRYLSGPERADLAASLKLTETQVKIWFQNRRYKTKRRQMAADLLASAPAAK
The target in experiment [7] is PROP1 (Homo sapiens, UniProt O75360 56-141).
Sequence of PROP1 (Homo sapiens, UniProt O75360 56-141) (O75360 56-141): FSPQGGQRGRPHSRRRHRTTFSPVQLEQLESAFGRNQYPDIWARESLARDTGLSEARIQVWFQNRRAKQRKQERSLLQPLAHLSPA
Experiment [8] concerns the target PROP1 (Homo sapiens, UniProt O75360 56-141, R99H).
Experiment [9] deals with PROP1 (Homo sapiens, UniProt O75360 56-141, F88S).
Sequence of PROP1 (Homo sapiens, UniProt O75360 56-141, F88S) (O75360 56-141 F88S): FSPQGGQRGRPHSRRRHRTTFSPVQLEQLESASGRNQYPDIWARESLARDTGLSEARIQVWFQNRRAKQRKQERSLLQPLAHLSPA
The target of another experiment is T5, NKX2-6 (Homo sapiens, UniProt A6NCS4 118-204, F151L).
T5 sequence: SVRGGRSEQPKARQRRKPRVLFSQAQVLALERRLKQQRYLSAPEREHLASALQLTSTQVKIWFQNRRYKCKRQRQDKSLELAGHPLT

Numbering of substitutions follows the chain as printed.

Sequence of NKX3-2 (Homo sapiens, UniProt P78367 192-278, P234S) (P78367 192-278 P234S): as the sequence (P78367 192-278) above, with P43S counted along it
Sequence of PROP1 (Homo sapiens, UniProt O75360 56-141, R99H) (O75360 56-141 R99H): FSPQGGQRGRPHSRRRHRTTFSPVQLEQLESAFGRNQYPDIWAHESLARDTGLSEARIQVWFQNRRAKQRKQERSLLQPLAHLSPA

For CGCCACAA, the binding signal was 9.76 upbm affinity estimate (log intensity, higher = more binding, comparable within an allelic series) with NKX2-4 [1]; 9.79 upbm affinity estimate (log intensity, higher = more binding, comparable within an allelic series) with NKX2-4 [2]; 9.73 upbm affinity estimate (log intensity, higher = more binding, comparable within an allelic series) with NKX2-4 [3]; 9.79 upbm affinity estimate (log intensity, higher = more binding, comparable within an allelic series) in the experiment with NKX2-4 [4].

In the case of GCACTCAA, the binding signal is 12.5 upbm affinity estimate (log intensity, higher = more binding, comparable within an allelic series) with NKX2-4 [1]; 12.9 upbm affinity estimate (log intensity, higher = more binding, comparable within an allelic series) with NKX2-4 [2]; 12.4 upbm affinity estimate (log intensity, higher = more binding, comparable within an allelic series) with NKX2-4 [3]; 13 upbm affinity estimate (log intensity, higher = more binding, comparable within an allelic series) in the experiment with NKX2-4 [4].

Consider ACCACTCA, for which the binding signal with NKX2-4 [1] was 12.4 upbm affinity estimate (log intensity, higher = more binding, comparable within an allelic series); in the experiment with NKX2-4 [2] it was 12.8 upbm affinity estimate (log intensity, higher = more binding, comparable within an allelic series); with NKX2-4 [3], 12.3 upbm affinity estimate (log intensity, higher = more binding, comparable within an allelic series); with NKX2-4 [4], 12.8 upbm affinity estimate (log intensity, higher = more binding, comparable within an allelic series); with NKX3-2 [5], 12.5 upbm affinity estimate (log intensity, higher = more binding, comparable within an allelic series); with NKX3-2 [6] it was 12.6 upbm affinity estimate (log intensity, higher = more binding, comparable within an allelic series).

On to ATCCACTC, for which the binding signal in the experiment with NKX2-4 [1] was 12.4 upbm affinity estimate (log intensity, higher = more binding, comparable within an allelic series); in the experiment with NKX3-2 [5], 12.5 upbm affinity estimate (log intensity, higher = more binding, comparable within an allelic series).

For the sequence AGTATCTC, the binding signal with NKX2-4 [1] was 11.5 upbm affinity estimate (log intensity, higher = more binding, comparable within an allelic series); with NKX2-4 [3] it was 11.4 upbm affinity estimate (log intensity, higher = more binding, comparable within an allelic series); with NKX2-4 [4], 11.6 upbm affinity estimate (log intensity, higher = more binding, comparable within an allelic series).

Regarding CATCGCGA, the binding signal with NKX2-4 [1] was 9.66 upbm affinity estimate (log intensity, higher = more binding, comparable within an allelic series); with NKX2-4 [2] it was 9.66 upbm affinity estimate (log intensity, higher = more binding, comparable within an allelic series); with NKX2-4 [3] it was 9.73 upbm affinity estimate (log intensity, higher = more binding, comparable within an allelic series); with NKX2-4 [4], 9.58 upbm affinity estimate (log intensity, higher = more binding, comparable within an allelic series).

As for CAGGCATG, the binding signal was 9.76 upbm affinity estimate (log intensity, higher = more binding, comparable within an allelic series) in the experiment with NKX2-4 [1]; 9.76 upbm affinity estimate (log intensity, higher = more binding, comparable within an allelic series) in the experiment with NKX2-4 [2]; 9.66 upbm affinity estimate (log intensity, higher = more binding, comparable within an allelic series) with NKX2-4 [3]; 9.82 upbm affinity estimate (log intensity, higher = more binding, comparable within an allelic series) in the experiment with NKX2-4 [4].

As for ATGAGTGG, the binding signal in the experiment with NKX2-4 [1] was 12.4 upbm affinity estimate (log intensity, higher = more binding, comparable within an allelic series); with NKX2-4 [2], 12.8 upbm affinity estimate (log intensity, higher = more binding, comparable within an allelic series); in the experiment with NKX2-4 [3] it was 12.3 upbm affinity estimate (log intensity, higher = more binding, comparable within an allelic series); with NKX2-4 [4], 12.8 upbm affinity estimate (log intensity, higher = more binding, comparable within an allelic series).

For the sequence CCCGGTGC, the binding signal is 9.16 upbm affinity estimate (log intensity, higher = more binding, comparable within an allelic series) in the experiment with NKX2-4 [1]; 9.15 upbm affinity estimate (log intensity, higher = more binding, comparable within an allelic series) with NKX2-4 [2]; 9.25 upbm affinity estimate (log intensity, higher = more binding, comparable within an allelic series) with NKX2-4 [3]; 9.25 upbm affinity estimate (log intensity, higher = more binding, comparable within an allelic series) in the experiment with NKX2-4 [4]; 6.92 upbm affinity estimate (log intensity, higher = more binding, comparable within an allelic series) in the experiment with PROP1 [7]; 6.73 upbm affinity estimate (log intensity, higher = more binding, comparable within an allelic series) with PROP1 [8]. Besides, the binding signal with PROP1 [9] was 6.51 upbm affinity estimate (log intensity, higher = more binding, comparable within an allelic series).

CACTTCAC: the binding signal in the experiment with NKX2-4 [1] was 12.5 upbm affinity estimate (log intensity, higher = more binding, comparable within an allelic series); with NKX2-4 [2], 12.8 upbm affinity estimate (log intensity, higher = more binding, comparable within an allelic series); with NKX2-4 [3] it was 12.3 upbm affinity estimate (log intensity, higher = more binding, comparable within an allelic series); in the experiment with NKX2-4 [4], 12.9 upbm affinity estimate (log intensity, higher = more binding, comparable within an allelic series); in the experiment with NKX2-6, 10.7 upbm affinity estimate (log intensity, higher = more binding, comparable within an allelic series).

With GCGGGCCC, the binding signal is 9.61 upbm affinity estimate (log intensity, higher = more binding, comparable within an allelic series) in the experiment with NKX2-4 [1]; 9.54 upbm affinity estimate (log intensity, higher = more binding, comparable within an allelic series) with NKX2-4 [2]; 9.63 upbm affinity estimate (log intensity, higher = more binding, comparable within an allelic series) with NKX2-4 [3]; 9.68 upbm affinity estimate (log intensity, higher = more binding, comparable within an allelic series) in the experiment with NKX2-4 [4].

On to CTGAAAAG, for which the binding signal with NKX2-4 [1] was 11 upbm affinity estimate (log intensity, higher = more binding, comparable within an allelic series); in the experiment with NKX2-4 [3], 10.8 upbm affinity estimate (log intensity, higher = more binding, comparable within an allelic series); with NKX2-4 [4], 11.1 upbm affinity estimate (log intensity, higher = more binding, comparable within an allelic series).

On to ACACTCAA, for which the binding signal with NKX2-4 [1] was 12.5 upbm affinity estimate (log intensity, higher = more binding, comparable within an allelic series); with NKX2-4 [2], 12.8 upbm affinity estimate (log intensity, higher = more binding, comparable within an allelic series); with NKX2-4 [3], 12.3 upbm affinity estimate (log intensity, higher = more binding, comparable within an allelic series); with NKX2-4 [4] it was 12.8 upbm affinity estimate (log intensity, higher = more binding, comparable within an allelic series); in the experiment with NKX2-6, 10.6 upbm affinity estimate (log intensity, higher = more binding, comparable within an allelic series).
